Reference: PubChem BioAssay (NCI)
This is part of a sample that, as a whole, favours compounds with a hit. Of some 79,000 tested, about 15% had one in any assay. Rule as the data show it: active = growth inhibition above about 70%; inactive = the rest.

Assays:
[1] = NCI Yeast Anticancer Drug Screen. Data for the rad50 strain (AID 155);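 also: 0% = growth of vehicle-only cultures of the same strain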; conditions: S. cerevisiae rad50 strain growth inhibition; at 50.0 µM; stronger effect = higher value
Method in brief: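 Genetically altered yeast (DNA repair pathway); compound treatment; growth inhibition vs vehicle ctrl.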

[2] = NCI Yeast Anticancer Drug Screen. Data for the mec2-1 strain (AID 157); conditions: S. cerevisiae mec2-1 strain, at 50.0 µM, stronger effect = higher value
Method in brief: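 mec2-1 yeast strain, carrying an alteration in DNA damage repair or cell cycle control, was exposed to compounds; growth inhibition was measured relative to vehicle-treated controls.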

[3] = NCI Yeast Anticancer Drug Screen. Data for the sgs1 mgt1 strain (AID 161);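 also: 0% = growth of cultures given vehicle only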; conditions: S. cerevisiae sgs1 mgt1 strain, at 50.0 µM, stronger effect = higher value
Method in brief: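 Percent growth inhibition was derived by comparing compound-exposed mutant yeast with vehicle-exposed cultures. The strain carries alterations in DNA damage repair.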

[4] = NCI Yeast Anticancer Drug Screen. Data for the cln2 rad14 strain (AID 165);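 also: 0% = growth equal to vehicle treated cultures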; conditions: S. cerevisiae cln2 rad14 strain, at 50.0 µM, stronger effect = higher value
Method in brief: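 Yeast carrying cln2 and rad14 alterations (cell cycle control and DNA damage repair) were exposed to compounds. Growth inhibition was measured against vehicle-treated controls.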

[5] = NCI Yeast Anticancer Drug Screen. Data for the bub3 strain (AID 167); conditions: S. cerevisiae bub3 mutant strain, at 50.0 µM, stronger effect = higher value
Method in brief: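 Yeast carrying a defined mutation is treated with each compound, and growth is compared with that of vehicle-exposed cells to give inhibition.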

[6] = NCI Yeast Anticancer Drug Screen. Data for the mlh1 rad18 strain (AID 175); conditions: S. cerevisiae mlh1 rad18 strain growth inhibition; at 50.0 µM; stronger effect = higher value
Method in brief: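 Growth inhibition of the yeast strain was measured after compound exposure and expressed relative to vehicle-treated controls. The strain carries defined defects in DNA damage repair.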

Measured: growth inhibition

NC(=O)CCC1CCCCN1 (configuration not stated)
inactive: [1] 27.2% | [2] 18.8% | [3] 6.5% | [4] 5.7% | [5] 1.85% | [6] 2.2%

Cc1c(C)c(C)c(CNNC(=S)Nc2ccc(S(=O)(=O)N3CCCCC3)cc2)c(C)c1C
inactive: [1] -4.5% | [2] -17.9% | [3] 9.25% | [4] 8.6% | [5] 6.4% | [6] 7.6%

CC1(C)COC2(CC(C)(C)OC2(C)C)OC1
inactive: [1] -1.45% | [2] 0.8% | [3] -6% | [4] -40.8% | [5] -7.25% | [6] 14.8%

O=C(N/N=C(/c1nc2ccc(Cl)cc2[nH]c1=O)C(O)c1ccc(Cl)cc1Cl)c1ccncc1 (configuration not stated)
inactive: [1] 12.5% | [2] 10.2% | [3] -15.5% | [4] -34.6% | [5] -3.6% | [6] 23.1%

Cc1ccc(-c2nn[nH]n2)cc1[N+](=O)[O-]
inactive: [1] 5.65% | [2] 8.6% | [3] -0.65% | [4] -11% | [5] -21.9% | [6] 16.1%

Cc1[nH]c(=O)c2ccccc2c1O
inactive: [1] 10.6% | [2] -8.15% | [3] -3.7% | [4] 6.35% | [5] -17.2% | [6] -1.35%

O=C(c1ccc(C2CCCCC2)cc1)C(C(c1ccccc1)N1CCOCC1)N1CCOCC1 (configuration not stated)
inactive: [1] -54.7% | [2] -16.6% | [3] -19.9% | [4] -10.6% | [5] -3.75% | [6] 23.9%

CC(=O)Oc1ccc(C(C)(C)C)cc1
inactive: [1] 10.7% | [2] -7.25% | [3] 1.55% | [4] -11.7% | [5] -4.1% | [6] 5.15%

COc1cc(C(=O)N2C3C4CCC(C)(OC4(C)C)C32)cc(OC)c1OC (configuration not stated)
inactive: [1] 18.4% | [2] -15.4% | [3] 2.8% | [4] 10.2% | [5] 6% | [6] -8.9%

CC1(C)OC(=O)c2c(cc(N3CCOCC3)oc2=O)O1
inactive: [1] 3.35% | [2] -2.9% | [3] 1.35% | [4] 9.55% | [5] 11.1% | [6] -1.25%

COC(=O)C1=CN=C(C(=O)OC)NN1
inactive: [1] 13.9% | [2] 0.25% | [3] -8.6% | [4] 15.8% | [5] -4.45% | [6] 3.15%

COC(=O)c1cc2c(cc1N=Cc1ccccc1Cl)OCO2
inactive: [1] 0.45% | [2] 4.3% | [3] 12.1% | [4] -1.65% | [5] -0.85% | [6] 6.35%

CCOc1ccccc1NC(=O)CC1SC(=Nc2ccc([N+](=O)[O-])cc2)NC1=O (configuration not stated)
inactive: [1] 24.6% | [2] 20.9% | [3] 10.3% | [4] 10.9% | [5] -13.3% | [6] -12.8%

C[N+]1(C)CCC(O)CC1
inactive: [1] -5.5% | [2] 7.2% | [3] -3.1% | [4] -13.4% | [5] 14.9% | [6] 1%

CN(C)C(=O)Nc1cccc(OC(=O)NC2CCCCCCC2)c1
inactive: [1] 2.65% | [2] 28.3% | [3] 29.2% | [4] 3.95% | [5] 34.4% | [6] 19.6%

O=C(O)c1cc(/C=C/c2cc(O)ccc2O)ccc1O
inactive: [1] -14.7% | [2] -21.8% | [3] -24.8% | [4] -2.05% | [5] -33.4% | [6] -39.6%

CC(C)CC(=O)c1ccc2ccccc2c1O
inactive: [1] -0.1% | [2] -17.1% | [3] 6.7% | [4] -12.2% | [5] -14.2% | [6] 5.95%

C=CCOC(=O)/C=C\c1ccccc1OC
inactive: [1] 23.9% | [2] 6.45% | [3] 16.6% | [4] -39.9% | [5] 14.8% | [6] -3.3%

CC(N)C(c1ccccc1)c1ccccc1 (configuration not stated)
inactive: [1] 19.5% | [2] 15.8% | [3] 7.15% | [4] 11.3% | [5] 33.6% | [6] 19.4%

CCCC(=O)C(O)CCC (configuration not stated)
inactive: [1] -20.5% | [2] -16.7% | [3] -2.6% | [4] -47.9% | [5] 1.65% | [6] -26.1%

CCCCCCC1OCCC(C)O1 (configuration not stated)
inactive: [1] 7.6% | [2] 5.95% | [3] 16.9% | [4] -10.3% | [5] -22.4% | [6] 12.9%

Cc1ccc(OC/C=C/CS(=O)(=O)c2ccc(C)cc2)cc1
inactive: [1] -11.6% | [2] 10.3% | [3] 5.65% | [4] -23.2% | [5] -12.7% | [6] -28.6%

COc1ccc(S(=O)(=O)N(C)c2ccccc2)cc1
inactive: [1] 2.9% | [2] -56.8% | [3] -20.6% | [4] 13.3% | [5] 19.1% | [6] 3.5%

Nc1ccc(N=Nc2ccc(OCCN(CCO)CCO)cc2)c(N)n1
inactive: [1] 23.8% | [2] -22.8% | [3] 8.8% | [4] 4.95% | [5] 21.6% | [6] 15.7%

NC(=O)CNCc1ccccc1
inactive: [1] 0.3% | [2] -3.75% | [3] 12.7% | [4] -52% | [5] 0.25% | [6] 4.25%

CC(C)C1=C(Cc2ccccc2)C(=O)O/C1=C\c1cc(Cl)c(O)c(Cl)c1
inactive: [1] 19.9% | [2] 8% | [3] 24.6% | [4] 25.6% | [5] 32.5% | [6] -30.9%

COc1ccc(C=Nc2ccc3c(c2)OCO3)cc1Br
inactive: [1] 16.9% | [2] 16.9% | [3] 11.7% | [4] 14.6% | [5] 9.4% | [6] 19.2%

O=S(=O)(O)c1ccc(O)c2ncccc12
inactive: [1] 20.2% | [2] 16.4% | [3] 23.6% | [4] 21.4% | [5] 12.1% | [6] 25.9%

CC1=CCCCC1O (configuration not stated)
inactive: [1] -7.15% | [2] 10.6% | [3] -6.7% | [4] 4.55% | [5] 14.1% | [6] -0.6%

COC1=C(OC)C(=O)C2=C(OCO2)C1=O
inactive: [1] -1.05% | [2] 16.2% | [3] 4.2% | [4] -1.35% | [5] 16.5% | [6] -1.1%

Brc1nccs1
inactive: [1] -21.9% | [2] -21.4% | [3] -13.2% | [4] -11.1% | [5] -9.05% | [6] -27.1%

CN1CCC(=C2c3ccccc3CC(O)c3sccc32)CC1 (configuration not stated)
inactive: [1] 24.2% | [2] 5.7% | [3] -16.6% | [4] 3.5% | [5] 9.2% | [6] 39%

c1cc(-c2cn3c(n2)SCC3)ccn1
inactive: [1] 15.5% | [2] 5.9% | [3] -12.8% | [4] 7.8% | [5] 25.2% | [6] 19.9%

CC(=O)OC1C(C)OC(OC(=O)C2CCC3C(C2)OC2(CC(OC(=O)/C=C/c4ccccc4)C(C)CO2)C32CO2)C(OC2OC(C)C(O)C(O)C2O)C1O (configuration not stated)
inactive: [1] 1.3% | [2] -16.8% | [3] 2.3% | [4] 13.5% | [5] 3.65% | [6] -62.9%

COc1ccc(CCc2nccn2C)cc1OC
inactive: [1] -69.3% | [2] -54.9% | [3] -34.7% | [4] -16.4% | [5] -7.95% | [6] -32.2%

O=P(NC1CCCCC1)(NC1CCCCC1)NC1CCCCC1
inactive: [1] 19.1% | [2] -1.75% | [3] -0.75% | [4] 12.1% | [5] 12.8% | [6] 14.2%

CC1=C(c2cc(C(=O)Nc3nccs3)nc(NC#N)n2)Sc2ccccc2N1
inactive: [1] -9.2% | [2] 5.4% | [3] -8.65% | [4] 15.2% | [5] 4.5% | [6] 10.3%

CCCC(=O)c1ccc(C)cc1
inactive: [1] -1.2% | [2] -18.8% | [3] -4.2% | [4] 13.5% | [5] 8.65% | [6] 2.65%

CCCNC(=O)N1C(=O)c2ccccc2S1(=O)=O
inactive: [1] -26.8% | [2] -7.2% | [3] 7.85% | [4] -26.1% | [5] -14.1% | [6] -22.6%

COC1(C2COc3cc(OCc4ccccc4)ccc3C2=O)C=C2OCOC2=CC1=O (configuration not stated)
inactive: [1] -16.6% | [2] -18% | [3] -6.6% | [4] -33% | [5] 9.45% | [6] -4.75%

CC(C)CNc1ncnc2c1cnn2C
inactive: [1] -1.65% | [2] 2.9% | [3] -1.65% | [4] -3.15% | [5] 9.8% | [6] -8.45%

O=C(O)CCc1ccccc1-c1ccccc1C(=O)O
inactive: [1] 4% | [2] 1.45% | [3] -2.45% | [4] 8.8% | [5] 0.35% | [6] 31.4%
